Source: PubChem
Rows were chosen to be rich in hits. Some 3.2% of all compounds tested hit in one or more screens of this group.
MsrA inh – bovine MsrA inhibition; purified bovine MsrA, absorbance read-out; inhibition, % at 15.5 µM; 0.75% of 360,000 active; AID 651718; in the data active means inhibition above about 4.5%
rCAG binder – molecules binding r(CAG) RNA repeats. r(CAG) RNA repeat, TO-PRO-1 dye displacement fluorescence. inhibition, % at 3 µM. 1.3% of 370,000 active. AID 651821;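 active means inhibition above the plate cutoff, the mean of all test compounds on that plate plus 3 SD, cut at about 35% in these data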;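 further: higher means more dye released from RNA so lower well fluorescence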
PG9 binder – small molecules binding HIV-1 gp120 antibody PG9. TR-FRET gp120-PG9 antibody binding. inhibition, % at 6.7 µM. 0.43% of 360,000 active; in the data active means inhibition above about 8.5%
HGIII-sPLA2 inh – Blocks human group III sPLA2 activity; AID 743126; QFRET BODIPY PC-A2 liposome hydrolysis, fluorescence; 0.56% of 370,000 active; inhibition, % at 12.2 µM; Q9NZ20;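 active means inhibition above mean plus 3 SD of compounds lying within the high and low control bounds, cut at about 19% in these data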
Target sequence (Q9NZ20 whole entry, looked up): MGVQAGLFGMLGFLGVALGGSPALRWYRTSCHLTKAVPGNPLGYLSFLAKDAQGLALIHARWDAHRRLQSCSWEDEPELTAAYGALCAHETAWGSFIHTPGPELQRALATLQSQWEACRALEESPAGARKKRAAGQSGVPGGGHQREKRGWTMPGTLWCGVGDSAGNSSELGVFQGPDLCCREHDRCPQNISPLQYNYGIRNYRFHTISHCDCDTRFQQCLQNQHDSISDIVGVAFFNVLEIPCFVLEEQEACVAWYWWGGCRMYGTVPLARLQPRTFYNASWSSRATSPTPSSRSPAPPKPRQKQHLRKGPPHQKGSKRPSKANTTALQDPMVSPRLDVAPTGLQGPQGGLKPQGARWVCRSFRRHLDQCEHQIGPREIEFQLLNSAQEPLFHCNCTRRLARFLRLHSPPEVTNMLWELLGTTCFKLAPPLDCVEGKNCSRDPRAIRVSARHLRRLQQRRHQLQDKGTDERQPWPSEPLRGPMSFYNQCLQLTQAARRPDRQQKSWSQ
MsrA act – bovine methionine sulfoxide reductase A activation. activation, % at 10.6 µM. purified bovine MsrA, absorbance read-out. 0.3% of 360,000 active. AID 602163; in the data active means activation above about 7.5%
rCAG bind conf – r(CAG) RNA repeat binding, confirmation. shares compounds with rCAG binder. TO-PRO-1 dye displacement fluorescence. inhibition, % at 3 µM. 70% of 4,300 active;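 active means inhibition above a per-plate cutoff, the mean inhibition of sample wells plus 3 SD, cut at about 35% in these data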;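 further: loss of TO-PRO-1 fluorescence as compound displaces dye from 1x1 AA loop RNA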
dCAG dye counter – disrupts DNA CAG TO-PRO-1 complex, flagging rCAG hits; shares compounds with rCAG binder; d(CAG) DNA oligo TO-PRO-1 dye displacement, fluorescence; inhibition, % at 3 µM; 94% of 4,300 active; AID 652068;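 active means inhibition above its plate's cutoff, the mean test-well inhibition plus 3 SD, cut at about 4.8% in these data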;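 further: hits displace the dye from DNA and so lower well fluorescence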
DNA CAG DR – disrupts DNA CAG TO-PRO-1 complex in dose response; shares compounds with rCAG binder; DNA CAG/GTC duplex TO-PRO-1 dye displacement fluorescence; IC50, µM; 20% of 250 active; in the data active means IC50 below about 10 µM
A number is an active result; n = inactive; x = not tested or not shown.

SMILES | MsrA inh | rCAG binder | PG9 binder | HGIII-sPLA2 inh | MsrA act | rCAG bind conf | dCAG dye counter | others
NC(=O)C1CCN(c2nc(-c3ccc(Oc4ccccc4)cc3)cs2)CC1 | x | x | x | n | x | x | x
COc1ccc(OC)c(/C=N/N=C(\N)c2nonc2N)c1 | n | n | n | n | n | x | x
Cc1ccc(-c2cc(C(=O)Nc3ccc(S(=O)(=O)Nc4onc(C)c4C)cc3)[nH]n2)c(O)c1 | n | 84.4 | n | n | n | 78.3 | 44.3
O=C1CCC2(CCCCC2)N1CCCO | x | n | x | n | x | x | x
COc1cc2c(cc1NC(=O)CSc1nnc(-c3ccccc3F)n1-c1ccc(C)cc1)oc1ccccc12 | x | n | x | n | x | x | x
COc1cc(/C=C2/C(=N)N3N=C(CC(=O)N4CCOCC4)SC3=NC2=O)ccc1OCc1ccccc1F | x | x | x | x | n | x | x
O=C(CN1C(=O)C2(OCCCO2)c2ccccc21)NCc1ccccc1Cl | x | n | x | n | x | x | x
CC(C)CC(N)c1csc(Nc2ccc(C(=O)c3ccccc3)cc2)n1 (stereo not given) | n | n | n | n | n | x | x
COc1ccc(C(=O)NC(=S)Nc2ccc(S(=O)(=O)Nc3cc(OC)nc(OC)n3)cc2)cc1 | n | 58 | n | n | n | 55 | 20
CCCCC[n+]1cccc2c3ccccc3ccc21 | n | n | n | n | n | x | x
CC(=O)Nc1ccc(NC(=O)CSc2ncnc3sc(C)c(C)c23)cc1 | n | n | n | n | n | x | x
COc1ccccc1C=C(C(=O)c1ccccc1)c1ccccc1 | n | n | n | n | n | x | x
CCOC(=O)[C@]12CCCC=C1N(Cc1ccc(OC)cc1)C(=O)[C@@H]2CC(=O)NCc1cccc2ccccc12 | x | n | x | n | x | x | x
Cc1cccc(NC(=O)C(C)OC(=O)c2ccccc2NS(=O)(=O)c2cc(C)c(C)c([N+](=O)[O-])c2)c1 (stereo not given) | n | n | n | n | n | x | x
CN(C)/C=C(/C#N)C(=O)c1cccc(Oc2ccc(C(C)(C)C)cc2)c1 | n | 50.1 | n | n | n | n | 6.1
COc1ccccc1/C=C1\SC(=S)N(NS(=O)(=O)c2ccccc2)C1=O | n | 69 | n | n | n | 69 | 22
C/C(C=NNC(=O)CSc1nnc(-c2ccc(Cl)cc2)n1-c1ccc(C)cc1)=C\c1ccccc1 | x | n | x | n | x | x | x
Cc1ccc(S(=O)(=O)Nc2cc(-c3ccccc3)nn2C)cc1Cl | n | 57 | n | n | n | 38 | 9.9
N=C1/C(=C\c2ccc(SCc3ccccc3)o2)C(=O)N=C2SC(CC(=O)N3CCOCC3)=NN12 | n | 71.3 | n | n | n | 67.9 | 30.2
CC(C)OC(=O)CC(=O)CSc1nc(-c2ccc(F)cc2)cc(-c2ccccc2)c1C#N | n | n | n | n | n | x | x
COc1cc(/C=C2/C(=N)N3N=C(CC(=O)N4CCOCC4)SC3=NC2=O)ccc1OCc1ccc(F)cc1 | n | 36.4 | n | n | n | 76.9 | 34.8
Cc1ccc(S(=O)(=O)NC(=O)C2(C)CCN2C(=O)C2(c3ccc(Cl)cc3)CC2)cc1 (stereo not given) | n | 57.1 | n | n | n | n | 5.7
O=C(O)/C=C/c1cn(-c2ccccc2)nc1-c1cc2ccccc2o1 | n | 67 | n | n | n | 73 | 26 | DNA CAG DR=n
N=C1SC(c2ccccc2)C(=O)N1c1ncc(Cc2ccccc2Cl)s1 (stereo not given) | n | 58 | n | n | n | 72 | 32 | DNA CAG DR=n
CCN(Cc1ccccc1)S(=O)(=O)c1c(N)n(C)c(=O)n(C)c1=O | n | 52.5 | n | n | n | n | n
SMILES | MsrA inh | rCAG binder | PG9 binder | HGIII-sPLA2 inh | MsrA act | rCAG bind conf | dCAG dye counter | others
COC(=O)[C@]12C[C@H](CC(=O)NCc3ccc(OC)c(OC)c3)C(=O)N(CCC3=CCCCC3)C1=C[C@H](C1CCCC1)O[C@@H]2C | x | n | x | n | x | x | x
O=C(O)CN1C(=O)/C(=C\c2ccccc2OCc2ccc(F)cc2)SC1=S | n | 84.0 | n | n | n | 72.1 | 30.6 | DNA CAG DR=n
CC[C@@H](CCCCCCCn1ccc2ccccc21)CCC(=O)N(c1ccccc1)c1ccccc1 | x | n | x | n | x | x | x
C[C@@H]1CN([C@@H](C)CN(C)C)C(=O)c2cc(NC(=O)Nc3ccccc3)ccc2O[C@@H](C)CCCCO[C@H]1CN(C)S(=O)(=O)c1ccc(F)cc1 | x | x | x | n | x | x | x
O=c1c2c3c(sc2nc(NCCO)n1CCc1ccccc1)CCCCC3 | n | n | n | n | n | x | x
O=[N+]([O-])c1cc([N+](=O)[O-])c(Oc2cccc(Cl)c2Cl)cc1NN1CCCCC1 | n | n | n | n | n | x | x
O=C(NCc1ccccc1)c1c[nH]c2ccc(S(=O)(=O)Nc3ccc4c(c3)OCCO4)cc2c1=O | n | 36.7 | n | n | n | n | 12.3
Cc1ccc(NC(=S)NNc2ccc([N+](=O)[O-])cc2S(=O)(=O)Nc2ccccc2C(=O)O)cc1C | n | 91 | n | n | n | 94 | 70
CC(C)(C)c1ccc(S(=O)(=O)NC(=O)C2(C)CCN2C(=O)C2(c3ccccc3)CC2)cc1 (stereo not given) | n | 47.1 | n | n | n | 39.9 | 10.1
COCc1[nH]nc2c1C(c1ccc3c(c1)OCO3)N(Cc1ccccc1)C2=O (stereo not given) | n | n | n | n | x | x | x
CN(C(=O)[C@H]1O[C@@H](n2cnc(C(N)=O)n2)[C@H](O)[C@@H]1O)c1ccccc1 | n | n | n | n | x | x | x
Cn1c(CNC(=O)C2CCCCC2)cc2ccccc21 | n | n | n | n | n | x | x
FC(F)(F)c1ccccc1Cc1c(-c2ccco2)nc2ccc(Br)cn12 | n | 39.3 | n | n | n | n | n
Cc1nc(C)c(-c2ccc(SCc3ccccc3F)nn2)s1 | n | n | n | n | n | x | x
Cc1nc(C)c(-c2csc(Nc3ccc(O)c(C(=O)O)c3)n2)s1 | n | 35 | n | n | n | n | 6.2
CCOC(=O)Cc1c(C)nc2c(-c3ccccc3)c[nH]n2c1=O | n | n | n | n | n | x | x
Nc1ncc(Br)cc1S(=O)(=O)Nc1cc(C(F)(F)F)cc(C(F)(F)F)c1 | n | 81 | n | n | n | 65 | 27 | DNA CAG DR=n
Cc1ccccc1NC(=O)N(C)[C@H]1C[C@H]2c3[nH]c4c(-c5ccccc5)cccc4c3CCN2C[C@H]1[C@H](C)O | x | n | x | n | x | x | x
CS(=O)(=O)c1ccc2nc(NC(=O)Nc3ccc(Cl)cc3)sc2c1 | n | 60 | n | n | n | 54 | 34
CN(C)CCNC(=O)c1coc(=O)c(Br)c1 | n | n | n | n | n | x | x
Cc1ccc(NC(=S)NNc2ccc(C(=O)O)cc2[N+](=O)[O-])cc1C | n | 35 | n | n | n | n | 10
Cc1cc(C)c2oc(C(=O)Nc3ccc(S(=O)(=O)Nc4nccs4)cc3)cc(=O)c2c1 | n | 68 | n | n | n | 64 | 29
CCOc1cc(N2CCOCC2)c(OCC)cc1NC(=O)c1ccc(OC)cc1 | n | n | n | n | n | x | x
CC(C1=CCCCC1)c1cnn(C)c1 (stereo not given) | x | n | x | n | x | x | x
